# According to PubChem BioAssay (NCATS):
# Results filed as inconclusive are left out. Values without a mark were called inactive. Active and inactive are the calls of the source. Calls follow the shape of the dose curve; as a rule, active = well fitted curve in the direction sought with a large enough effect; inconclusive = small, poorly fitted or top-dose-only effect, or another doubt; inactive = no such curve, though single readings can be large or run the other way.
# Assay: qHTS for Inhibitors of Ubiquitin-specific Protease USP2a Using CHOP2 as the Reporter: K633 Counterscreen (AID 652168); also: % of control where 0% means no effect
# Conditions: No-enzyme DiUb K48 IQF substrate fluorescence interference, kinetic; series mostly up to 57.5 µM; activity change, negative = inhibition: at the top concentration
# How it was run: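 Detection-system control: fluorescence of K48-linked DiUb-4IQF substrate (100 nM as added) tracked over time, Ex 525/Em 598, with pinned compounds and no enzyme, in pH 8 Tris buffer containing beta-mercaptoethanol and 0.05% Chaps.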
Structure (SMILES),"activity change, negative = inhibition [%]",outcome
Cc1ccc(-c2cc(C(=O)NCC[S+](=O)([O-])O)c3ccccc3n2)cc1C,4.38,
O=C(Nc1ccc(S(=O)(=O)Nc2nccs2)cc1)c1ccnc(-c2ccccc2)c1,-26.8,
O=C(Nc1ccc([S+](=O)([O-])Nc2nccs2)cc1)c1ncn[nH]1,2.09,
O=C1CC(c2ccccc2)Cc2[nH]c(=O)c(-c3nc(-c4ccc(F)cc4)cs3)cc21 (stereo unspecified),-25.1,
Cc1ccc(S(=O)(=O)Nc2ccccc2C(=O)Nc2nc(-c3ccccc3)c(Br)s2)cc1,-10.5,
O=C(Nc1nc(-c2ccccc2)cs1)c1cccc(NS(=O)(=O)c2nccs2)c1,-20.8,
COc1cc(NS(=O)(=O)c2ccc(C)cc2)c(C(=O)Nc2nc(-c3ccccc3)cs2)cc1OC,-2.64,
O=c1[nH]c(CCl)nc2sc3c(c12)CCC3,-1.21,
CC(C)(C)OC(=O)N1CCC(C(=O)Nc2ccc([S+](=O)([O-])Nc3nccs3)cc2)CC1,-5.14,
CCCCC(=O)N1CCC(C(=O)Nc2ccc([S+](=O)([O-])Nc3nccs3)cc2)CC1,-4.09,
CCOC(=O)C1CCC(C(=O)Nc2ccc([S+](=O)([O-])Nc3nccs3)cc2)CC1 (stereo unspecified),-2.27,
Cc1cccc2c(C(=O)O)cc(Cl)nc12,-3.06,
Cc1ccc(-c2cc(C(=O)Nc3ccccc3)c3ccccc3n2)cc1C,-29.8,
CCCCc1ccc(C(=O)Nc2ccc(S(=O)(=O)Nc3nccs3)cc2)cc1,-15.8,
Cc1ccc(S(=O)(=O)Nc2ccccc2C(=O)Nc2nc(-c3ccccc3)cs2)cc1,,inactive
N#Cc1cccc(S(=O)(=O)Nc2cnccc2C(=O)Nc2nc(-c3ccccc3)cs2)c1,-7.11,
